Experimental data published in ChEMBL document CHEMBL4513216, “Probing the Open Global Health Chemical Diversity Library for Multistage-Active Starting Points for Next-Generation Antimalarials” (ACS Infect Dis, 2020).
About 8,600 (12%) of roughly 69,000 compounds showed an effect of 50% or more. The sample as a whole holds a higher share of strong results than the screen did.

System: Plasmodium berghei
Assay: Screen against P. berghei liver stage (PbLuc), transformed with Luciferase, at 10uM
Assay type: functional, HepG2
Details: tested at 10 uM

SMILES	INHIBITION
CC(C)c1cc(O)nc(C2CCCN2C(=O)C2CC2)n1 (configuration not stated)	-9.32%
COc1ccc2[nH]c3c(c2c1)CN(c1cc(NCCO)nc(N)n1)CC3	54.8%
O=C(C1CCC1)N1C[C@H]2CC[C@@H](C1)N(S(=O)(=O)c1ccccc1)C2	-49.3%
CCc1ccc(NC(=O)c2n[nH]c(-n3cnnc3)n2)cc1	25.9%
CC(C)(C)n1cc(C(=O)O)c(-c2ccc(F)cc2F)n1	68.3%
CN1CCOC(CNC(=O)C2(c3ccccc3)CCC2)C1 (configuration not stated)	57.4%
O=C(c1cnc(-c2cccnc2)nc1)N1CCC(c2ccncc2)CC1	21.8%
Cc1ccc(S(=O)(=O)NCc2cccc(C(=O)N3CCCC3)c2)cc1F	-51.5%
CCC1=N[C@@]2(CC[C@@H]3CN(Cc4ccccc4F)C[C@@H]32)C(=O)N1	10.5%
Cc1cnn(CC2CCCN2C(=O)c2cccc3[nH]ncc23)c1 (configuration not stated)	24.5%
CNC(=O)NCC(CO)Cc1cccc(OC(F)(F)F)c1 (configuration not stated)	-10.3%
COc1cccc(CC(=O)N2CCN(C)c3ncccc3C2)c1	-93%
CCc1ccc(CNC(=O)Nc2cc(C)on2)s1	39.7%
CC(C)CCn1ccc(NC(=O)N2CCCC2C(C)(C)O)n1 (configuration not stated)	29.9%
CCC(CO)Nc1nc(C(F)F)nc2ccccc12 (configuration not stated)	8.41%
Cc1nc(NCC2CC2)nc2c1COCC21CCN(S(=O)(=O)C2CC2)C1 (configuration not stated)	66%

SMILES	INHIBITION
CC(C)OCc1ncn2c1CN(Cc1cccs1)CCC2	15.9%
Cc1cc(C)n(CCCN(CCN2CCOCC2)Cc2ccco2)n1	7.6%
Cc1c(NC(=O)CN2CCN(C3CCCC3)C(=O)C2)cnn1C	7.85%
CC(C)NC(=O)C1CN(C(=O)c2ccccc2)CC12CCOCC2 (configuration not stated)	29.9%
Cc1cccc2c1ccn2CCC(=O)O	17.6%
COCCN1CCN(c2cc(OC)ncn2)Cc2ccc(C)nc21	30.3%
CC1CCN(CCCNS(=O)(=O)c2cccc(F)c2)CC1	-14.9%
c1cnc(N2CCOCC3(CCCN(Cc4cccs4)C3)C2)nc1 (configuration not stated)	67.2%
CC(C(N)=O)N1CCN(c2ncc(Br)cn2)CC1 (configuration not stated)	21.8%
c1ccc(-c2cc(CNCCCN3CCCCC3)c3nnnn3c2)cc1	-38.2%
O=C(Cc1ccsc1)N1C[C@@H]2OCCN(c3cnccn3)[C@@H]2C1	52.3%
CN(Cc1nccn1C)C1CCCN(Cc2noc(C3CC3)n2)C1 (configuration not stated)	-25.8%
COCCC(=O)N1CCC2(CCN(Cc3ccc(OC)c(F)c3)C2)C1 (configuration not stated)	-10.3%
Cc1ccc(CN2CCOC3(COCCN(Cc4ccncc4)C3)C2)o1 (configuration not stated)	14%
C[C@H]1C[C@H]2CN(S(=O)(=O)c3ccc(F)cc3)CC[C@@H]2O1	-1.12%
Cc1nc[nH]c1CN(Cc1ccccc1)C1CC(C)(C)NC(C)(C)C1	6.785%
